The full list was thinned out, with hits kept by preference.
PI4K2A block = inhibitors of human PI4K2A; Q9BTU6; purified PI4K2A, ADP-Glo luminescence, 1 h; active compounds read low; activity change, negative = inhibition, % at 76.9 µM; 0.13% of 420,000 active; in the data active = activity change below about -50%; inconclusive = mostly about -30% to -49%
Target sequence (Q9BTU6 whole entry, looked up): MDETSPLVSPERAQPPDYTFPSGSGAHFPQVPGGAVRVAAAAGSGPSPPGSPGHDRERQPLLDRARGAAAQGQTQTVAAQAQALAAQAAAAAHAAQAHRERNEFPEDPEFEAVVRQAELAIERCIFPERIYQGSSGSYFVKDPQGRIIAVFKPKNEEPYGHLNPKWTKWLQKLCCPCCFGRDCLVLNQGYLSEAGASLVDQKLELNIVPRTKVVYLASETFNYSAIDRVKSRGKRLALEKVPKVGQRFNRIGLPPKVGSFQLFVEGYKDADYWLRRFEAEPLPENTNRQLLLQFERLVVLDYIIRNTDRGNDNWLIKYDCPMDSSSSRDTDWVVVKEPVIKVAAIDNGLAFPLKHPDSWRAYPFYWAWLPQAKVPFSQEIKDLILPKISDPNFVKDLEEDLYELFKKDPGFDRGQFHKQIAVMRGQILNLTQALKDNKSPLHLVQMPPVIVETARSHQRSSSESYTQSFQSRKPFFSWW
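Compounds are screened against recombinant PI4K2A using PI as substrate and ATP, the latter dispensed at 300 microM. Reactions run one hour at ambient temperature before ADP-Glo detection; full inhibition defined by wells lacking enzyme.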
Pin1 inhibitor = blocks the human prolyl isomerase Pin1 | Q13526 | Pin1 FP peptide displacement, HiFluor488, 10 min | Potency, µM (series often up to 115 µM), hits mostly inhibitors | 0.009% of 390,000 active; active = well fitted inhibition curve with a large enough effect in the polarisation, with a control signal flat, not every such curve was filed as active; inconclusive = small, poorly fitted or top-dose-only effect, or effect the other way, or a change in a side signal; inactive = no such curve, though single readings can be large or run the other way; the % refers to the polarisation
Target sequence (Q13526 whole entry, looked up): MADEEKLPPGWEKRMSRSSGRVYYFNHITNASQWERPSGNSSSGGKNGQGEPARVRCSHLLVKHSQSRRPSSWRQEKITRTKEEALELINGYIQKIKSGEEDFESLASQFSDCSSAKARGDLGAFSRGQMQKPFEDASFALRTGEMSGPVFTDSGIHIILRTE
PGK inhibitor = T. brucei PGK inhibition; AID 602233; PGK/GAPDH coupled, Kinase-Glo luminescence, 60 min; 0.043% of 380,000 active; Potency, µM (titrated, usually from 57.5 µM), most hits filed as inhibitors; also: nearly all actives have a fitted effect of over 60% in size
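Luminescent ATP detection (Kinase-Glo Plus) follows a 60-minute room-temperature incubation, with wells lacking PGK as controls. Buffer: 100 mM TEA (pH 7.6), 5 mM MgCl2, 0.01% Tween-20. Coupling enzyme GAPDH (100 nM final) supplies unstable 1,3-BPG in-well.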
Tb PFK inh = blocks T. brucei phosphofructokinase; T. brucei PFK, ADP-Glo luminescence; 0.17% of 330,000 active; AID 485367; Potency, µM (titrated, usually from 57.5 µM), usual class: inhibitors; also: nearly all actives have a fitted effect of over 60% in size
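Luminescent ADP detection (ADP-Glo, two-step: ATP depletion then ADP-to-ATP conversion for luciferase) reported PFK activity after 45 min room-temperature reaction of 1.25 nM enzyme with 0.5 mM F6P and 0.1 mM ATP at pH 8.0.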
PI5P4K alpha inh = PI5P4K alpha (human) kinase inhibition; P48426; PI5P4Kalpha enzyme, ADP-Glo luminescence, 60 min; active compounds read low; max response, %; 1.2% of 330,000 active; AID 652105; active = max response of -50% or lower; inconclusive = between -30% and -50%; inactive = -30% or higher; also: value at the top dose of about 77 µM
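Compounds were pin-transferred onto PI5P4Kalpha and substrate in HEPES pH 7.4 buffer with EGTA, CHAPS and 5% DMSO. ATP (5 microM final) started the reaction, which ran 60 minutes at room temperature before ADP-Glo detection.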
Of the large screens only hits and unclear results are named; the others gave an inactive call; ! = not confirmed by another sample. Unless noted, calls follow the shape of the dose curve; as a rule, active = well fitted curve in the direction sought with a large enough effect; inconclusive = small, poorly fitted or top-dose-only effect, or another doubt; inactive = no such curve, though single readings can be large; an effect the other way counts as inactive or inconclusive.

N/C(=N\OC(=O)Cc1cccs1)c1ccccc1	PI5P4K alpha inh -61
COc1c(OC(C)=O)ccc(/C=N\NC(=O)c2ccc(Br)cc2)c1[N+](=O)[O-]	PI5P4K alpha inh -69
O=C1NC(=Nc2ccccc2Cl)S/C1=C\c1cccc([N+](=O)[O-])c1O	PGK inhibitor inconclusive, PI5P4K alpha inh -85
COc1cc(/C=C2\SC(N)=NC2=O)cc(Cl)c1O	Pin1 inhibitor inconclusive, PI5P4K alpha inh -76
CC(=O)c1cccc(NC(=O)c2ccc(OC3CSC3)cc2)c1	none
NC(=S)NN=Cc1ccc(-c2ccc(S(=O)(=O)Nc3ncccn3)cc2)o1	Pin1 inhibitor inconclusive, Tb PFK inh inconclusive, PI5P4K alpha inh -55.5
CC(=O)NC1C(=O)N(CCN2CCOCC2)c2ccc(C)cc21 (stereo unspecified)	Pin1 inhibitor 50µM, PGK inhibitor 20µM
Cc1cc(C)n2c(Nc3c(C)cccc3C)c(CC(C)C)nc2n1	none (no result: Pin1 inhibitor, PGK inhibitor, Tb PFK inh)
CCOC(=O)Cn1cc2c(c1-c1ccc(Cl)cc1)c(=O)n(C)c(=O)n2C	none (no result: Tb PFK inh, PI5P4K alpha inh)
Cc1cc(/C=C(\C#N)C(=O)O)c(C)n1CC1CCCO1 (stereo unspecified)	PI5P4K alpha inh -72
COc1ccc2ccccc2c1C1CC(=O)N2CN(C)CSC2=C1C#N (stereo unspecified)	Pin1 inhibitor inconclusive, PI5P4K alpha inh -84
CC(=C1SC(=S)NC1=O)c1ccccc1	PI5P4K alpha inh -53.9 (no result: Tb PFK inh)
CC(C)(C)NC(=O)C(C1CC1)n1c(=O)c(-c2ccco2)nc2ccccc21 (stereo unspecified)	PI5P4K alpha inh -63 (no result: Pin1 inhibitor, PGK inhibitor, Tb PFK inh)
Cc1cccc(C)c1NC(=O)C1CCCN1S(=O)(=O)c1ccc(-c2ccc(=O)[nH]n2)s1 (stereo unspecified)	PI5P4K alpha inh inconclusive
Oc1ccc(NCc2ccc(OCc3ccccc3)cc2)cc1	PI4K2A block inconclusive, Pin1 inhibitor inconclusive
NC(N)=N/N=C/c1ccc(OCc2ccc(Cl)cc2)cc1	Pin1 inhibitor inconclusive (no result: PGK inhibitor, PI5P4K alpha inh)
CCOc1ccc(S(=O)(=O)/N=C(/Nc2ccc(OC)cc2)c2ccccc2)cc1	none
COc1ccc(C(=O)O/N=C(\N)c2ccccn2)cc1	PI4K2A block -90, PGK inhibitor 11µM, Tb PFK inh 15µM, PI5P4K alpha inh -71
O=C(COC(=O)c1ccc(NS(=O)(=O)c2cccs2)cc1)Nc1nc2c(F)c(F)c(F)cc2s1	Pin1 inhibitor inconclusive, PI5P4K alpha inh -90
CNC(=S)N/N=C/c1cc(Br)cc(Br)c1O	PI5P4K alpha inh inconclusive
CCC1=NN2C(=N)/C(=C\c3ccc(SCc4ccco4)o3)C(=O)N=C2S1	PI5P4K alpha inh -52
CCC(=O)Nc1ccc(C(=O)COC(=O)c2nc3nccc(C)n3n2)cc1	Pin1 inhibitor inconclusive, PGK inhibitor inconclusive, Tb PFK inh inconclusive, PI5P4K alpha inh -90
O=Cc1ccc(C(=O)OCC(=O)NC(=O)Nc2ccccc2F)cc1	PI5P4K alpha inh -57
CCc1nnc(SCC(=O)Nc2ccc(C(C)=O)cc2)nc1CC	none
CCN(CC)S(=O)(=O)c1cccc(NC(=O)/C=C/c2cccc([N+](=O)[O-])c2)c1	none
O=C(O)c1ccc(Nc2ccc(Cl)c(Cl)c2)c([N+](=O)[O-])c1	Pin1 inhibitor inconclusive, PI5P4K alpha inh -52.3
Nc1c(C(=O)Nc2ccccc2Cl)nnn1-c1ccc2c(c1)OCCO2	none
O=C(O)/C=C/c1cn(-c2ccccc2)nc1-c1cc2ccccc2oc1=O	none
Nc1ccc2nc3c(=O)n(CCc4ccccc4)c(=O)[nH]c3nc2c1	PI5P4K alpha inh -63 (no result: Pin1 inhibitor)
N#CC1=C(N)Oc2n[nH]c(-c3cccs3)c2C1c1cccs1 (stereo unspecified)	Pin1 inhibitor inconclusive, PI5P4K alpha inh -53
Cc1cccc(/C=N/NC(=O)c2cccc([N+](=O)[O-])c2)n1	none
O=C(C[C@H]1C[C@@H]2c3cc(NC(=O)Nc4ccccc4F)ccc3O[C@@H]2[C@H](CO)O1)NCc1ccccn1	none (no result: Pin1 inhibitor, Tb PFK inh)
COc1cc(/C=C2/SC(N)=NC2=O)ccc1Oc1ccc([N+](=O)[O-])cc1[N+](=O)[O-]	none
CC(C)(C)C1CCc2c(C(=O)N/N=C/c3cccs3)csc2C1 (stereo unspecified)	none (no result: PI5P4K alpha inh)
COc1cc(/C=C2\C(=O)N(c3ccc(NC(C)=O)cc3)N=C2c2ccccc2)ccc1O	none
C/C(N)=C(/C#N)C(=O)CSc1nnc(Nc2cccc(C)c2)s1	Pin1 inhibitor inconclusive, Tb PFK inh inconclusive, PI5P4K alpha inh -50
COc1cccc(NC(=O)c2csc3c2CCCC3)c1	none
CCOC(=O)c1cccc(NC(=O)C(C)N2C(=O)c3ccccc3C2=O)c1 (stereo unspecified)	none
O=C1/C(=C/c2ccco2)CCc2ccccc21	PI4K2A block -54, PGK inhibitor inconclusive
CC1=C(C(=O)OCc2ccccc2)C(c2cccc3ccccc23)NC(=O)N1CCCC(=O)O (stereo unspecified)	PI5P4K alpha inh -86
O=C(Cc1ccccc1)Nc1cccc(N2C(=O)C=CC2=O)c1	Tb PFK inh inconclusive, PI5P4K alpha inh -52
O=C(CN1C(=O)C2CCCCC2C1=O)Nc1nc(-c2ccccn2)cs1 (stereo unspecified)	none
CC1CCOC(c2coc3ccccc3c2=O)O1 (stereo unspecified)	none
CC(=O)Nc1ccc(S(=O)(=O)NCCN2CCOCC2)cc1	none (no result: PI5P4K alpha inh)
CC(CSc1n[nH]c(=S)s1)c1ccccc1 (stereo unspecified)	PI5P4K alpha inh -54.0 (no result: Tb PFK inh)
CCCCCNC(=O)C(c1ccccc1F)n1c(=O)c(-c2ccco2)nc2ccccc21 (stereo unspecified)	PI4K2A block inconclusive, PI5P4K alpha inh -63.7 (no result: Pin1 inhibitor, PGK inhibitor, Tb PFK inh)
Cc1ccsc1/C=N/N=C/c1sccc1C	none
Cn1cc(C(c2ccccc2OCC(=O)O)c2cn(C)c3ccccc23)c2ccccc21	PI5P4K alpha inh -53
COc1ccc(/C=C2\SC(=Nc3ccccc3Cl)NC2=O)c(OC)c1	none (no result: Pin1 inhibitor, Tb PFK inh)
O=C1c2ccccc2C(=O)N1CCSc1n[nH]c(=S)s1	PI5P4K alpha inh -76.9
COc1ccccc1CNC(=O)COC(=O)c1cc(-c2ccco2)nc2ccccc12	PI4K2A block -53, Pin1 inhibitor inconclusive, Tb PFK inh inconclusive (no result: PGK inhibitor, PI5P4K alpha inh)
CCOc1ccc(CC2CCC(=O)NC2=O)cc1 (stereo unspecified)	none (no result: PGK inhibitor)
